The results in this text go back to the supplement of paper PMC7411054.

Common to all, as to conditions: treatment time: 24 h
Experiment [1] relates to HepG2-GM130-SQSTM1. The experiment is described as follows: lowest phenotypically active concentration; higher = less potent. In outline:
(§1)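 The reporter lines, fifteen in total and built by gene editing in A549, HepG2 and WPMY1 cells, used BFP for segmentation alongside GFP and RFP/FusionRed markers. Each was treated at 0.3, 1, 3 or 9 µM for 24 h in four wells and then imaged live, with live-cell features normalised to solvent control wells. Deviation meant ≥3 of 4 wells beyond the 95th percentile of control Euclidean distances; reproducibility meant a median replicate Pearson correlation above the 95th percentile of non-replicates. Only conditions meeting both were scored as phenotypically active.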

Experiment [2] concerns A549-ACTB-RAB5A. As to the kind of experiment: phenotypically active (imaging signature differs from DMSO and reproducible) at any of 0.3-9 uM (binary (1 = active, 0 = inactive)); higher = active. In outline: as §1
The subject of experiment [3] is A549-CANX-COX4. Described as above. Put shortly:
as §1

Experiment [4] deals with A549-GM130-SQSTM1. The experiment is described as above. Put shortly: as §1
Experiment [5] relates to A549-TP53BP1-CLTA. Described as above. Put shortly: as §1
Experiment [6] relates to A549-TUBA1B-RELA. The description is as above. In outline:
as §1

Experiment [7] relates to HepG2-ACTB-RAB5A. The experiment is described as above. In outline: as §1
The test system of experiment [8] is HepG2-CANX-COX4. The experiment is described as above. In outline:
as §1

Experiment [9] has as its system HepG2-GM130-SQSTM1. The description is as above. Put shortly: as §1
Experiment [10] concerns HepG2-TP53BP1-CLTA. The experiment is described as above. Put shortly:
as §1

The test system of experiment [11] is HepG2-TUBA1B-RELA. Described as above. In outline:
as §1

Experiment [12] concerns WPMY1-ACTB-RAB5A. The description is as above. Put shortly:
as §1

Experiment [13] relates to WPMY1-CANX-COX4. The description is as above. In outline: as §1
Experiment [14] concerns WPMY1-GM130-SQSTM1. The experiment is described as above. In outline: as §1
The subject of experiment [15] is WPMY1-TP53BP1-CLTA. Described as above. Put shortly:
as §1

The subject of experiment [16] is WPMY1-TUBA1B-RELA. Described as above. Put shortly: as §1
Experiment [17] concerns WPMY1-GM130-SQSTM1. As to the kind of experiment: lowest phenotypically active concentration; higher = less potent. Put shortly: as §1
The subject of experiment [18] is A549-GM130-SQSTM1. Described as above. In outline:
as §1

In experiment [19] the test system is WPMY1-TP53BP1-CLTA. Described as above. In outline:
as §1

As to `N#Cc1c(Oc2cccc(OS(=O)(=O)CCCC(F)(F)F)c2)cccc1C(F)(F)F`, the “lowest phenotypically active concentration” value in experiment [1] stood at 9 µM. For the same compound, the phenotypically active in experiment [2], in [3], in experiment [4], in experiment [5], in [6] and in experiment [7] was 0 (inactive) each time. Moreover, the phenotypically active in experiment [8] was 0 (inactive); in experiment [9], 1 (active); in [10] it was 0 (inactive); in [11], 0 (inactive); in experiment [12], 0 (inactive); in experiment [13], 0 (inactive). Also, the phenotypically active in experiment [14], in experiment [15] and in experiment [16] was 0 (inactive) in each case.
As to `CN1C[C@H](CO)C=C2c3cccc4[nH]cc(c34)C[C@H]21` [Lysergol], the “lowest phenotypically active concentration” value in [17] came out at 9 µM. Besides, the phenotypically active in experiment [2], in experiment [3], in [4], in experiment [5], in experiment [6] and in experiment [7] was 0 (inactive) in each case. In addition, the phenotypically active in [8], in [9], in experiment [10], in [11], in experiment [12] and in [13] was 0 (inactive) throughout. In addition, the values for the phenotypically active in experiment [14], in [15] and in [16] were 1 (active), 0 (inactive) and 0 (inactive), respectively.
Regarding `CN1[C@@H]2CC[C@H]1C[C@@H](OC(=O)[C@H](CO)c1ccccc1)C2` [Hyoscyamine (L)], the phenotypically active in experiment [2], in experiment [3], in experiment [4], in experiment [6], in experiment [7] and in [8] was 0 (inactive) each time. The phenotypically active in [9], in experiment [11], in [12], in experiment [13], in experiment [14] and in [16] was 0 (inactive) throughout.
With `BrC1C(Br)C(Br)C(Br)C(Br)C1Br` (centres undefined) [1,2,3,4,5,6-Hexabromocyclohexane], in experiment [1], the “lowest phenotypically active concentration” value came out at 9 µM. For the same compound, the phenotypically active in [2], in experiment [3], in [4], in experiment [5], in experiment [6] and in [7] was 0 (inactive) throughout. In addition, the phenotypically active in [8] is 0 (inactive); in experiment [9], 1 (active); in [10], 0 (inactive); in [11] it was 0 (inactive); in experiment [12], 0 (inactive); in experiment [13] it was 0 (inactive). The phenotypically active in experiment [14], in experiment [15] and in experiment [16] was 0 (inactive) throughout.
As to `C[C@@H](CO)NC(=O)[C@@H]1C=C2c3cccc4[nH]cc(c34)C[C@H]2N(C)C1` [Ergobasine], the “lowest phenotypically active concentration” value in experiment [18], in [1], in experiment [17] and in experiment [19] was 9 µM throughout. Besides, the phenotypically active in experiment [2] is 0 (inactive); in experiment [3], 0 (inactive); in experiment [4] it was 1 (active); in experiment [5] it was 1 (active); in [6] it was 0 (inactive); in [7] it was 0 (inactive). Moreover, the phenotypically active in [8] is 0 (inactive); in experiment [9], 1 (active); in experiment [10] it was 0 (inactive); in experiment [11], 0 (inactive); in experiment [12] it was 0 (inactive); in experiment [13], 1 (active). The results for the phenotypically active in experiment [14], in [15] and in experiment [16] were 1 (active), 1 (active) and 0 (inactive), respectively.
